Reference: ChEMBL document CHEMBL5724796, “Tm Shift (DSF) assay results for EUbOPEN Chemogenomics Library” (2024)
Non-standard residues stand in square brackets, D forms with d. Residues, ends and D or L forms follow the SMILES beside them. *: point of attachment. Benzoyl(4-tBu) = CC(C)(C)c1ccc(C(=O)*)cc1; Lys(Et2) = CCN(CC)CCCC[C@H](N)C(=O)O

These molecules were tested against Mitogen-activated protein kinase 1 (Homo sapiens) (UniProt P28482). Details: Compound concentration 20.0 uM.
Chain of Mitogen-activated protein kinase 1 (Homo sapiens) (P28482 whole entry): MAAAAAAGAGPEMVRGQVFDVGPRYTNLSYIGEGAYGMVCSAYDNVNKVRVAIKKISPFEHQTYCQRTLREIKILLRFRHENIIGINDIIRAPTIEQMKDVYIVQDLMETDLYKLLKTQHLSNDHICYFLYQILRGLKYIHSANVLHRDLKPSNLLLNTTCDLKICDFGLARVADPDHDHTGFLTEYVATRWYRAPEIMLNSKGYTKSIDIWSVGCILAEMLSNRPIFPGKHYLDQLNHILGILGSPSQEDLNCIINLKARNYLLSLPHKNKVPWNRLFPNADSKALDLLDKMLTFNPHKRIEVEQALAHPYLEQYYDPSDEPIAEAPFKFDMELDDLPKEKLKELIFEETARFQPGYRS

Row | SMILES | ΔTm [°C]
1 | O=C(CCCCCCNC(=O)c1cnc(N(c2ccccc2)c2ccccc2Cl)nc1)NO | -0.04
2 | O=C1Nc2ccccc2C2(CCN(CC(Cc3ccccc3)Nc3nc4ccc(F)cc4s3)CC2)N1 (stereo unspecified) | -0.14
3 | C[C@@H]1CN(Cc2ncccn2)C[C@H]1c1nc2c(cnn2C2CCOCC2)c(=O)[nH]1 | 0.24
4 | CNCCCN1c2ccccc2CCc2ccccc21 | 0.06
5 | O=C(NCc1ccc(Cl)cc1)C1CCN(S(=O)(=O)c2cc(Cl)cc(Cl)c2)CC1 | 0.06
6 | COCCOCCn1nc2c(c1C)-c1c(Cl)ccc3c1c(C)c(C(=O)O)n3CCCOc1cc(cc3c(F)c(Cl)ccc13)CCc1cc(nn1C)CSC2 | -1.31
7 | O=c1[nH][nH]c(=O)c2cc(OCc3ccccc3F)ccc12 | -14.6
8 | CCN(CC)CCCC[C@H](NC(=O)[C@H](CC(C)C)NC(=O)[C@H](C)NC(=O)[C@H](Cc1ccccc1)NC(=O)c1ccc(C(C)(C)C)cc1)C(=O)N[C@@H](CO)C(=O)OC ({Benzoyl(4-tBu)}-FAL[Lys(Et2)]S-OMe) | 0.31
9 | Cc1cc(-c2ccccc2)cc(C(=O)NNS(=O)(=O)c2ccccc2)c1F | 0
10 | COc1ccc([C@@H]2CNC(=O)C2)cc1OC1CCCC1 | 0.08
11 | CC(C)[C@@H]1NC(=O)[C@H](Cc2ccc(O)cc2)NC(=O)[C@@H](CC(=O)O)NC(=O)S[C@@H](C(=O)O)NC(=O)[C@H]([C@H](C)O)NC(=O)[C@H](Cc2ccc(O)cc2)NC(=O)[C@H](Cc2c[nH]c3ccccc23)NC(=O)[C@H](CCCNC(=N)N)NC(=O)[C@H](Cc2c[nH]c3ccccc23)NC(=O)[C@H](C)NC(=O)[C@H](CO)NC(=O)[C@H](CCCNC(=N)N)NC(=O)[C@H]([C@H](C)O)NC(=O)[C@H](CC(N)=O)NC(=O)[C@H](Cc2ccc(O)cc2)NC1=O | 0.08
